Screening results deposited in PubChem BioAssay by Broad Institute.
Only some compounds are listed: those with a hit (about 4.1% of all), similar ones and a draw of the others.
ALR inh = inhibitors of human ALR sulfhydryl oxidase, primary screen, biochemical, H2O2 detection, HRP-luminol luminescence, single point. FAD-linked sulfhydryl oxidase ALR (Homo sapiens), P55789. purified ALR, DTT oxidation. inhibition, % (test concentration not listed). 3.8% of 290,000 active;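 active = mean replicate inhibition above about 79%, with every replicate also reaching it, limit read from the data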
Target sequence (P55789 whole entry, looked up): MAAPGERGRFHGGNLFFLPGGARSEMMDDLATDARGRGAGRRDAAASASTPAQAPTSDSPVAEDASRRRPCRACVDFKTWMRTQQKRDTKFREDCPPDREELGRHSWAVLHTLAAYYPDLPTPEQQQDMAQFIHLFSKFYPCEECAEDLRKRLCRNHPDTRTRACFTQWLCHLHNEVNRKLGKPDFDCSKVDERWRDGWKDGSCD
CASP6 VEID inh = human caspase-6 inhibitors, primary screen, biochemical, VEID-R110 fluorescence, single point, set 2; 0.53% of 350,000 active; P55212; inhibition, % at 12.5 µM; purified caspase-6, Z-VEID-R110 cleavage fluorescence;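 active = mean inhibition across replicates at least about 35%, with every replicate also reaching that limit, limit read from the data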;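 note: 0% = median of neutral control wells and 100% = no fluorescence left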
Target sequence (P55212 24-179 limits assumed): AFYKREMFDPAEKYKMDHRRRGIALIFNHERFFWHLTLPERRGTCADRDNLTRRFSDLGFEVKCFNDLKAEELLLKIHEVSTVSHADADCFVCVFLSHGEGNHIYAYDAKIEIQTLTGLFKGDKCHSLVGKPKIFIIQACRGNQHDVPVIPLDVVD
Target sequence (P55212 194-293 limits assumed): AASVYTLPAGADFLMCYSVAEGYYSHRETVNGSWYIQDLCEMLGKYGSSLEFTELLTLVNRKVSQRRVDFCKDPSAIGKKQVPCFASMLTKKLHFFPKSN
NSD2 HMT inh = NSD2 histone methyltransferase inhibitors, primary screen, biochemical, AlphaScreen, single concentration, set 2. 0.54% of 310,000 active. inhibition, % at 12.5 µM. Histone-lysine N-methyltransferase NSD2 (Homo sapiens), O96028. NSD2 peptide methylation, 120 min. AID 743445, 2014; in the data active = inhibition above about 50%
PglD inh = C. jejuni PglD acetyltransferase inhibitors, primary screen, biochemical, DTNB colorimetric, single point; AID 602405, 2012; inhibition, % at 12.5 µM; purified PglD enzyme, DTNB colorimetric CoA detection; 0.098% of 360,000 active; UDP-N-acetylbacillosamine N-acetyltransferase PglD (Campylobacter jejuni); in the data active = inhibition above about 16%, passing the limit was not always enough
F508del corr = F508del CFTR correction, initial screen, CFBE line, single point. activity (quench increase), % at 7.58 µM. CFBE cells, YFP halide quenching; stimulated with forskolin plus potentiator P3; % fluorescence drop versus neutral controls. 0.36% of 350,000 active. AID 720511, 2013;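 active = mean added fluorescence quench of at least 8% versus neutral control, with both replicates also reaching 8%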;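 note: cells transiently co-express mutant CFTR-F508del with the halide-sensitive YFP; corrector assay measuring rescue of mutant channel to the surface after 24 h compound exposure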
HIV Env fusion = inhibitors of HIV-1 Env-driven cell-cell fusion, primary screen, HeLa-JRFL effector, CEM21 target cells, luciferase; inhibition, % at 12.3 µM; 1.1% of 360,000 active;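 active = mean replicate inhibition score of at least 50 and every replicate individually at or above 50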;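 note: 0% = plate neutral controls and 100% = maraviroc near 300 nM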
Active calls of the source: *; . = no result given; + = active, no number; [ ] = remark or other dose.

SMILES	ALR inh	CASP6 VEID inh	NSD2 HMT inh	PglD inh	F508del corr	HIV Env fusion
Cc1ccc(NS(=O)(=O)c2cccc(C(=O)NC3CCN(Cc4ccccc4)CC3)c2)cc1	.	1.5	3.9	1.7	0.0	9.5
Cc1[nH]c2c(Br)cccc2c1[C@H]1[C@@H](CC#N)C1(C)C	3.7	.	1.6	7.4	.	-39.0
CCCOC(c1ccccc1)(c1ccc(C(F)(F)F)cc1)C(Oc1nc(C)cc(C)n1)C(=O)O (stereo unspecified)	96.3*	10.4	-2.8	12.4	2.9	24.2
C[C@@H]1CN([C@@H](C)CO)S(=O)(=O)c2ccc(-c3ccccc3F)cc2O[C@H]1CN(C)Cc1cccnc1	.	0.4	.	0.6	1.4	.
COc1cccc(NC(=O)CN(c2cccc(C(F)(F)F)c2)S(C)(=O)=O)c1	.	.	-2.4	-0.7	.	-99.1
C[C@@H]1CCCCO[C@H](CN(C)Cc2ccc3c(c2)OCO3)[C@@H](C)CN([C@@H](C)CO)C(=O)c2cc(NS(=O)(=O)c3ccccc3)ccc2O1	.	35.5*	.	-1.8	0.6	-103.8[16.7 µM]
CCOC(=O)/C=C/[C@H]1CC2(CCO1)SCCCS2	-9.7	-1.8	.	3.6	-2.1	69.3*
Cc1ccc(CN2CCN(/N=C/c3ccc(O)c(O)c3)CC2)cc1	78.6*	15.1	7.6	3.1	-2.0	18.9
O=C(Nc1cccs1)Nc1c(F)cc(F)cc1Br	96.0*	.	4.1	.	.	14.8
O=C(Nc1ccc([N+](=O)[O-])cc1)C(=O)Nc1cccc(C(=O)O)c1	1.8	0.1	.	6.7	4.2	115.1*
COC(=O)NCC(c1cccnc1)N1CCN(c2ccccc2F)CC1 (stereo unspecified)	-0.6	0.6	.	6.9	-1.3	-18.9
O=[N+]([O-])c1cc2c(cc1/C=N/n1c(-c3ccccn3)n[nH]c1=S)OCO2	21.2	.	-3.6	.	.	3.2
COc1ccc(-c2ccc3c(c2)O[C@H](CN(C)C)[C@H](C)CN([C@H](C)CO)S3(=O)=O)cc1	.	-1.8	.	-2.0	-3.6	16.2[16.7 µM]
O=S(=O)(O)c1ccc(N2N=C(c3ccccc3)CC2c2ccccc2)cc1 (stereo unspecified)	99.1*	17.2	-16.0	.	.	-6.0
COc1ccc(N2CCN(C3CCCN(C(=O)c4cccc(C)n4)C3)CC2)cc1 (stereo unspecified)	57.6	2.9	-0.2	0.3	2.1	-2.0
CN(C)/N=C/c1ccc(Sc2ccccc2[N+](=O)[O-])o1	92.0*	1.0	-6.5	.	-0.4	21.6
C[C@H](CO)N1C[C@H](C)[C@@H](CN(C)C(=O)C2CCOCC2)Oc2ncc(C3=CCCC3)cc2C1=O	.	6.9	.	-1.6	2.5	-0.1[16.7 µM]
CC/C(=N/OC(=O)c1cccc(C)c1)C(=O)c1cccs1	91.4*	.	1.6	.	0.3	-2.3
NC(=S)Nc1nc2ccccc2s1	93.8*	-1.9	.	.	-0.2	-18.5
COC(=O)c1ccccc1NC(=O)c1cc(-c2cccs2)on1	-11.5	1.7	-0.7	6.9	-2.0	.
N#C[C@H]1[C@@H](c2ccccc2C2=CCCC2)[C@@H](CO)N1C(=O)C1CCC1	.	-1.6	.	.	-1.1	.
CCOC(=O)CSC1=C(C#N)C(=O)NC(c2ccc(OC)c(OC)c2)S1 (stereo unspecified)	98.7*	.	0.2	-4.2	.	.
Cc1nc2ccc(S(=O)(=O)NCC(=O)N(C)Cc3ccccc3)cc2s1	98.9*	2.1	1.2	.	2.0	10.1
COCCNC(=O)C[C@@H]1CC[C@H](NS(=O)(=O)c2ccc(C)cc2)[C@H](CO)O1	.	0.8	.	1.4	2.7	-3.0[16.7 µM]
O=C(O)c1cc(N/N=C/C=C/c2ccccc2[N+](=O)[O-])ccc1Cl	98.6*	10.9	15.2	0.0	1.0	-43.7
SMILES	ALR inh	CASP6 VEID inh	NSD2 HMT inh	PglD inh	F508del corr	HIV Env fusion
O=C(CCn1c(=O)oc2ccccc21)N1CCN(c2ccc(F)cc2)CC1	97.4*	-1.5	.	2.4	-2.0	6.2
CN(C)CC(=O)N[C@@H]1CC[C@H](CC(=O)NCc2ccccc2F)O[C@H]1CO	.	-1.0	.	5.9	-3.8	10.0[16.7 µM]
COCC(=O)N1[C@H](CO)[C@H](c2ccccc2)C12CN(C(=O)Cc1ccccn1)C2	.	-1.5	.	.	0.8	.
CC1(Cc2ccccc2Cl)C(=O)Nc2cc(-c3ccccc3Cl)ccc21 (stereo unspecified)	.	-3.9	1.2	-3.4	0.3	-2.7
O=C(Cc1cccs1)N/N=C\c1ccc(O)cc1	98.1*	.	0.7	5.2	.	-1.3
CCCC#Cc1cnc2c(c1)C(=O)N([C@@H](C)CO)C[C@H](C)[C@@H](CN(C)S(=O)(=O)c1ccccc1)O2	.	-0.5	.	-0.5	0.8	0.6[16.7 µM]
CCN(c1ccccc1)S(=O)(=O)c1cc(C(=O)O)ccc1C	4.8	.	+	6.4	.	-235.9
O=c1cnnc(SCc2ccc([N+](=O)[O-])cc2)[nH]1	99.5*	2.7	-3.2	.	-2.2	-26.7
COc1ccc2c3c(n(C)c2c1)[C@@H](CO)N(C(=O)c1cccnc1)CC31CCN(C)CC1	.	0.8	.	.	0.5	.
O=C(Nc1ccc(Nc2ccccc2)cc1)N1CCOCC1	99.3*	.	8.8	-5.6	.	-17.5
COc1cccc(NC(=O)C[C@H]2CC[C@H]3[C@H](COc4ccc(NC(=O)C5CCOCC5)cc4C(=O)N3C)O2)c1	.	3.4	.	-2.1	-4.9	-18.2[16.7 µM]
CC[C@@]12C(=O)N(c3cccc(Br)c3)C(=O)N1[C@H](c1ccc(Br)cc1)[C@@H]1C(=O)N(C(C)(C)C)C(=O)[C@@H]12	-23.4	-1.1	.	0.0	2.1	-11.0
COc1ccc(S(=O)(=O)Nc2ccc3c(c2)C(=O)N([C@H](C)CO)C[C@@H](C)[C@@H](CN(C)S(=O)(=O)c2ccc(F)cc2)OCCCC[C@H](C)O3)cc1	.	2.0	.	0.8	-2.2	-2.9[16.7 µM]
Cn1c(=O)n(-c2cccc(Cl)c2)c(=O)c2c3c(sc21)COC(C)(C)C3	-5.7	.	-1.0	0.0	.	113.6*
COc1ccc(N2CCN(S(=O)(=O)c3c(C)nc4sccn4c3=O)CC2)cc1	84.4*	-0.2	.	4.1	0.6	0.4
Cc1noc(C)c1NC(=O)NCC[C@H]1CC[C@@H](NC(=O)c2ccc(F)cc2)[C@H](CO)O1	.	-118.4	.	7.8	-0.8	-2.4[16.7 µM]
COC(=O)c1cccc(CC2(C)C(=O)Nc3cc(-c4ccccc4Cl)ccc32)c1 (stereo unspecified)	.	1.1	-6.5	-2.5	1.2	90.0*
Cc1occc1C(=O)Nc1c(F)c(F)c(F)c(F)c1F	97.5*	.	.	-3.6	.	-44.1
CC(CC(=O)Nc1ccc2c(c1)c(=O)n(C)n2-c1cccs1)c1ccccc1 (stereo unspecified)	.	36.7*	-3.6	-0.3	-1.7	4.6
COCC(=O)Nc1ccc2c(c1)[C@H]1C[C@H](CC(=O)NCCN3CCCCC3)O[C@H](CO)[C@H]1O2	.	0.7	.	1.8	-4.4	-7.1[16.7 µM]
